# Experimental data: the supplement of paper PMC8728848
# This is one part of a sample in which the strongest signals are shown more often than they occur.
# Key:
# Test in all cases: glycan array binding signal (z-score within array); higher = stronger binding
# Settings in all cases: glycan notation: IUPAC condensed, linker removed
# [1] = biological target: Fuc(a1-2)Gal(b1-3)GalNAc(a1-3)[Fuc(a1-2)]Gal(b1-4)GlcNAc
# Summary of the method: (§1)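 The binding signal is a Z-score computed within each array. Data were drawn from 3228 arrays in the Consortium for Functional Glycomics database, restricted to those with a known protein sequence. Scores were averaged over arrays of the same protein sequence at different concentrations or buffers, and over linkers, and negative values can be taken as non-binding.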
# [2] = biological target: Fuc(a1-2)Gal(b1-3)GalNAc(b1-3)Gal
# Summary of the method: as §1
# [3] = biological target: Fuc(a1-2)Gal(b1-3)GalNAc(b1-4)[Neu5Ac(a2-3)]Gal(b1-4)Glc
# Summary of the method: as §1
# [4] = biological target: Fuc(a1-2)Gal(b1-3)GlcNAc(b1-2)Man(a1-3)[Fuc(a1-2)Gal(b1-3)GlcNAc(b1-2)Man(a1-6)]Man(b1-4)GlcNAc(b1-4)[Fuc(a1-6)]GlcNAc
# Summary of the method: as §1
# [5] = biological target: Fuc(a1-2)Gal(b1-3)[Fuc(a1-4)]GlcNAc(b1-2)Man(a1-3)[Fuc(a1-2)Gal(b1-3)[Fuc(a1-4)]GlcNAc(b1-2)Man(a1-3)]Man(b1-4)GlcNAc(b1-4)GlcNAc
# Summary of the method: as §1
# [6] = biological target: Fuc(a1-2)Gal(b1-4)Glc6S
# Summary of the method: as §1
# [7] = biological target: Fuc(a1-2)Gal(b1-4)GlcNAc(b1-2)Man(a1-3)[Fuc(a1-2)Gal(b1-4)GlcNAc(b1-2)Man(a1-6)]Man(b1-4)GlcNAc(b1-4)[Fuc(a1-6)]GlcNAc
# Summary of the method: as §1
# [8] = biological target: Fuc(a1-2)Gal(b1-4)GlcNAc(b1-3)Gal(b1-4)GlcNAc(b1-2)Man(a1-3)[Fuc(a1-2)Gal(b1-4)GlcNAc(b1-3)Gal(b1-4)GlcNAc(b1-2)Man(a1-6)]Man(b1-4)GlcNAc(b1-4)GlcNAc
# Summary of the method: as §1
# [9] = biological target: Fuc(a1-2)Gal(b1-4)[Fuc(a1-3)]GlcNAc(b1-3)GalNAc
# Summary of the method: as §1
# [10] = biological target: Fuc(a1-2)Gal6S(b1-3)GlcNAc6S
# Summary of the method: as §1
# [11] = biological target: Fuc(a1-2)[Gal(a1-3)]Gal(b1-4)GlcNAc(b1-3)[Fuc(a1-2)[Gal(a1-3)]Gal(b1-4)GlcNAc(b1-6)]GalNAc
# Summary of the method: as §1
# [12] = biological target: Fuc(a1-2)[Gal(a1-3)]Gal(b1-4)[Fuc(a1-3)]Glc
# Summary of the method: as §1
# [13] = biological target: Fuc(a1-2)[GalNAc(a1-3)]Gal(b1-3)GlcNAc(b1-6)GalNAc
# Summary of the method: as §1
# [14] = biological target: Fuc(a1-2)[GalNAc(a1-3)]Gal(b1-4)Glc
# Summary of the method: as §1
# [15] = biological target: Fuc(a1-2)[GalNAc(a1-3)]Gal(b1-4)GlcNAc
# Summary of the method: as §1
# [16] = biological target: Fuc(a1-2)[GalNAc(a1-3)]Gal(b1-4)GlcNAc(b1-2)Man
# Summary of the method: as §1
# [17] = biological target: Fuc(a1-3)[Gal(b1-4)]GlcNAc(b1-3)Gal(b1-4)[Fuc(a1-3)]GlcNAc
# Summary of the method: as §1
# [18] = biological target: Fuc(a1-3)[Gal(b1-4)]GlcNAc(b1-6)GalNAc
# Summary of the method: as §1
# [19] = biological target: Fuc(a1-3)[Gal3S(b1-4)]GlcNAc6S
# Summary of the method: as §1
# [20] = biological target: Fuc(a1-4)GlcNAc
# Summary of the method: as §1
# [21] = biological target: Gal(b1-3)Gal
# Summary of the method: as §1
# [22] = biological target: Gal(b1-3)Gal(b1-4)GlcNAc
# Summary of the method: as §1
# [23] = biological target: Gal(b1-3)GalNAc(a1-3)[Fuc(a1-2)]Gal(b1-4)GlcNAc
# Summary of the method: as §1
# [24] = biological target: Gal(b1-3)GlcNAc(b1-3)Gal(b1-4)GlcNAc(b1-6)[Gal(b1-3)GlcNAc(b1-3)]Gal(b1-4)Glc
# Summary of the method: as §1
# [25] = biological target: Gal(b1-3)[Neu5Ac(a2-6)]GlcNAc(b1-4)Gal(b1-4)Glc
# Summary of the method: as §1
# [26] = biological target: Gal(b1-4)Gal
# Summary of the method: as §1
# [27] = biological target: Gal(b1-4)GlcNAc(b1-2)Man(a1-3)[GlcNAc(b1-4)][Gal(b1-4)GlcNAc(b1-2)Man(a1-6)]Man(b1-4)GlcNAc(b1-4)GlcNAc
# Summary of the method: as §1
# [28] = biological target: Gal(b1-4)GlcNAc(b1-2)[Gal(b1-4)GlcNAc(b1-6)]Man(a1-6)[Gal(b1-4)GlcNAc(b1-2)Man(a1-3)]Man(b1-4)GlcNAc(b1-4)GlcNAc
# Summary of the method: as §1
# [29] = biological target: Gal(b1-4)GlcNAc(b1-2)[Gal(b1-4)GlcNAc(b1-6)]Man(a1-6)[Gal(b1-4)GlcNAc(b1-2)Man(a1-3)]Man(b1-4)GlcNAc(b1-4)[Fuc(a1-6)]GlcNAc
# Summary of the method: as §1
# [30] = biological target: Gal(b1-4)GlcNAc(b1-3)Gal(b1-4)GlcNAc
# Summary of the method: as §1
binder,measurement,setting,value
SabA (Helicobacter pylori) (protein) MGSSHHHHHHSSGLVPRGSHMENLYFQGEDNGFFVSAGYQIGEAVQMVKNTGELKNLNEKYEQLSQYLNQVASLKQSIQNANNIELVNSSLNYLKSFTNNNYNSTTQSPIFNAVQAVITSVLGFWSLYAGNYFTFFVGKKVGDSGQPASVQGNPPFKTIIENCSGIENCAMDQTTYDKMKKLAEDLQAAQTNSATKGNNLCALSGCAATDSTSNPPNSTVSNALNLAQQLMDLIANTKTAMMWKNIVISGVSNTSGAITSTNYPTQYAVFNNIKAMIPILQQAVTLSQSNHTLSASLQAQATGSQTNPKFAKDIYTFAQNQKQVISYAQDIFNLFNSIPAEQYKYLEKAYLKIPNAGSTPTNPYRQVVNLNQEVQTIKNNVSYYGNRVDAALSVARDVYNLKSNQAEIVTAYNDAKTLSEEISKLPHNQVNTKDIVTLPYDKNAPAAGQSNYQINPEQQSNLNQALAAMSNNPFKKVGMISSQNNNGA,glycan array binding signal (z-score),[1],0.026
same,glycan array binding signal (z-score),[2],-0.181
same,glycan array binding signal (z-score),[3],0.208
same,glycan array binding signal (z-score),[4],1.55
same,glycan array binding signal (z-score),[5],3.91
same,glycan array binding signal (z-score),[6],0.21
same,glycan array binding signal (z-score),[7],2.49
same,glycan array binding signal (z-score),[8],0.579
same,glycan array binding signal (z-score),[9],2.43
same,glycan array binding signal (z-score),[10],3.74
same,glycan array binding signal (z-score),[11],2.78
same,glycan array binding signal (z-score),[12],-0.48
same,glycan array binding signal (z-score),[13],-0.962
same,glycan array binding signal (z-score),[14],-0.596
same,glycan array binding signal (z-score),[15],-0.145
same,glycan array binding signal (z-score),[16],-0.319
same,glycan array binding signal (z-score),[17],1.26
same,glycan array binding signal (z-score),[18],1.95
same,glycan array binding signal (z-score),[19],-0.083
same,glycan array binding signal (z-score),[20],2.89
same,glycan array binding signal (z-score),[21],-0.298
same,glycan array binding signal (z-score),[22],-0.637
same,glycan array binding signal (z-score),[23],-0.576
same,glycan array binding signal (z-score),[24],-0.24
same,glycan array binding signal (z-score),[25],0.532
same,glycan array binding signal (z-score),[26],0.204
same,glycan array binding signal (z-score),[27],-0.111
same,glycan array binding signal (z-score),[28],0.291
same,glycan array binding signal (z-score),[29],0.877
same,glycan array binding signal (z-score),[30],-0.924
